Experimental data: PubChem BioAssay (NCATS)
“And” between values parts separate entries of the source, which are not always exact repeats. Equal values may be shown once. Results filed as inconclusive are left out. The source made the active and inactive calls. Unless noted, calls come from the whole dose curve; as a rule, active = well fitted curve in the direction sought with a large enough effect; inconclusive = small, poorly fitted or top-dose-only effect, or another doubt; inactive = no such curve, though single readings can be large; an effect the other way counts as inactive or inconclusive. Residues, ends and D or L forms follow the SMILES beside them. *: point of attachment. Cbz = O=C(OCc1ccccc1)*

Legend:
[1] = qHTS profiling of the MIPE4 collection as inhibitors of Plasmodium falciparum (3D7) proliferation (AID 743344; call rule not given here;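 note: scaled between DMSO vehicle wells and 0.29 µM artemisinin as full inhibition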); conditions: P. falciparum 3D7 in erythrocytes, SYBR Green DNA fluorescence, 72 h; at 28.5 µM unless noted
In short: (§1)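 Erythrocytes infected with P. falciparum (0.3% parasitemia, 2.5% hematocrit) incubated with compounds 72 h at 37 C, 5% CO2. Lysis with saponin/Triton buffer containing SYBR Green I, overnight at room temperature in the dark; DNA fluorescence (485/535 nm) normalised to 0.29 uM artemisinin and DMSO.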

[2] = qHTS profiling of the MIPE4 collection as inhibitors of Plasmodium falciparum (DD2) proliferation (AID 743345; call rule not given here); conditions: P. falciparum Dd2 in erythrocytes, SYBR Green DNA, 72 h; at 28.5 µM unless noted
In short: as §1

[3] = qHTS profiling of the MIPE4 collection as inhibitors of Plasmodium falciparum (DD2) proliferation (Rep 2) (AID 743346; call rule not given here); conditions: P. falciparum Dd2 in erythrocytes, SYBR Green DNA, 72 h; at 28.5 µM unless noted
In short: as §1

[4] = qHTS profiling of the MIPE4 collection as inhibitors of Plasmodium falciparum (HB3) proliferation (AID 743347; call rule not given here;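 note: plate controls were DMSO vehicle wells for no effect and artemisinin wells for full effect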); conditions: P. falciparum HB3 in erythrocytes, SYBR Green DNA, 72 h; at 28.5 µM unless noted
In short: as §1

[5] = High-throughput drug toxicity screening in the BPDCN cell line Gen2.2 (AID 1224824; call rule not given here;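 note: cells exposed to compounds for 48 h before reading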); conditions: Gen2.2 BPDCN cells; at 45.8 µM (top of the series) unless noted
In short: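 Gen2.2 cells (500/well) in phenol red-free RPMI with 10% FBS were exposed to compounds for 48 h at 37 °C, 5% CO2. Viability was read by CellTiter-Glo luminescence and normalized to DMSO (100%) and 9.2 uM bortezomib (0%).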

[6] = High-throughput drug toxicity screening in the BPDCN cell line Cal-1 (AID 1224825; call rule not given here); conditions: Cal-1 BPDCN cell viability, qHTS; at 45.8 µM (top of the series) unless noted
In short: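 500 Cal-1 cells/well, RPMI + glutamine + 10% FBS (phenol red-free); cpd added by pin tool; 48 h, 37C, 5% CO2; CTG 15 min RT, lumi read. Normalised: DMSO 100%, bortezomib 9.2 uM 0%.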

[7] = qHTS assay for measurement of the activity of small molecule inhibitors on Zika virus induced Caspase-3 activity in human astrocytoma cells (AID 1224859);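 note: plate controls were ZIKV-infected untreated cells for no effect and uninfected cells for full effect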
In short: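 Percent inhibition of virus-induced caspase-3/7 signal is calculated against uninfected and ZIKV-infected control cells. Cells are SNB-19, infected at 2 FFU/cell for 6 h after 1 h compound exposure.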

[8] = qHTS Screen of the MIPE 4.0 Collection Against Ewings Sarcoma (RDES) (AID 1259252); note: nearly all actives have a fitted effect of over 35% in size; note: potency is the fitted concentration of half-maximal effect
In short: (§2)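 CellTiter-Glo luminescence after 48 h compound exposure (titration) gave viability; percent activity used DMSO-treated cells as no inhibition and medium-only wells as full inhibition. Cells grown in RPMI/5% FBS, dosed 4 h post-seeding.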

[9] = qHTS Screen of the MIPE 4.0 Collection Against Ewings Sarcoma (EW8) (AID 1259255); note: nearly all actives have a fitted effect of over 35% in size; note: potency is the fitted concentration of half-maximal effect;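 for viability: 100% = DMSO-treated cells and 0% = medium-only wells without cells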
In short: as §2

[10] = qHTS Screen of the MIPE 4.0 Collection Against Ewings Sarcoma (TC32) (AID 1259256); note: nearly all actives have a fitted effect of over 45% in size; note: potency is the fitted concentration of half-maximal effect
In short: as §2

[11] = P-glycoprotein substrates identified in KB-8-5-11 adenocarcinoma cell line, qHTS therapeutic library screen (AID 1346987); note: nearly all actives have a fitted effect of over 65% in size; note: potency is the fitted concentration of half-maximal effect
In short: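 KB-8-5-11, a colchicine-selected P-gp-overexpressing KB-3-1 subline, was grown without colchicine for the assay. Cells were seeded at 500 cells/well, dosed in concentration-response and incubated 72 h at 37 degree C, 5% CO2. Viability was read by CellTiter-Glo luminescence.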

[12] = qHTS Screen of the MIPE 4.0 Collection Against Ewings Sarcoma (TC71) (AID 1259253); note: nearly all actives have a fitted effect of over 40% in size; note: potency is the fitted concentration of half-maximal effect
In short: as §2

[13] = qHTS assay for measurement of the activity of small molecule inhibitors on Zika virus induced Caspase-3 activity in human iPSC derived neural progenitor cells (hNPCs) (AID 1224857); note: nearly all actives have a fitted effect of over 65% in size; note: potency is the fitted concentration of half-maximal effect
In short: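 Cells were plated at 350 per well and grown 16 to 20 hours. Compound pretreatment lasted one hour, after which ZIKV (2 FFU/cell) was added for 6 hours. Percent inhibition was normalized between uninfected and infected controls.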

[14] = P-glycoprotein substrates identified in KB-3-1 adenocarcinoma cell line, qHTS therapeutic library screen (AID 1346986); note: nearly all actives have a fitted effect of over 60% in size
In short: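 Cells seeded 500/well in DMEM/10% FCS; compounds pinned in dose-response; 72 h incubation; CellTiter-Glo added, 5 min, luminescence. KB-8-5-11 run ±tariquidar to test reversal of P-gp resistance.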

[15] = qHTS profiling for inhibitors of Plasmodium falciparum (3D7) proliferation (AID 743322; call rule not given here;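 note: infected erythrocytes exposed to compound for 72 h before lysis; 100% = DMSO vehicle wells and 0% = 0.29 µM artemisinin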); conditions: P. falciparum 3D7 proliferation; at 28.7 µM (top of the series)
In short: as §1

[16] = qHTS profiling for inhibitors of Plasmodium falciparum (DD2) proliferation (AID 743323; call rule not given here); conditions: lower = more inhibition; at 28.7 µM (top of the series)
In short: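 SYBR Green fluorescence (ex 485, em 535 nm) of lysed cultures gives parasite DNA content; wells normalized to artemisinin (0.29 uM) and DMSO controls. Infected red cells: 0.3% parasitemia, 2.5% hematocrit, 72 h, 37 C.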

[17] = qHTS profiling for inhibitors of Plasmodium falciparum (HB3) proliferation (AID 743324); conditions: Plasmodium falciparum HB3 blood-stage proliferation; at 28.7 µM (top of the series);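 note: 100% = DMSO vehicle wells and 0% = artemisinin-treated control wells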
In short: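 P. falciparum HB3 grown in erythrocytes (0.3% parasitemia, 2.5% hematocrit final) with compound for 72 h at 37 C, 5% CO2. Parasite DNA detected by SYBR Green after saponin/triton lysis overnight; normalized to 0.29 uM artemisinin and DMSO.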

SMILES	parasite growth, % of DMSO control [1]	parasite growth remaining, % of DMSO control (lower = more inhibition) [2]	parasite growth, % of control (lower = inhibition) [3]	growth, % of control [4]	cell viability, % of control (lower = more cytotoxic) [5]	viability (% of control) [6]	Potency [7]	Potency [8]	Potency [9]	Potency [10]	Potency [11]	Potency [12]	Potency [13]	Potency [14]	remaining parasite growth % (stronger effect = lower value) [15]	activity, percent of control [16]	remaining proliferation (% of control), lower = more inhibition [17]
CCN(CC)Cc1ccc2cc(COC(=O)Nc3ccc(C(=O)NO)cc3)ccc2c1	4.38%	6.93%	6.48%	7.88%	8.65%	4.07%	inactive	743 nM (active)	526 nM (active)	662 nM (active)	7.43 µM (active)						
CC(=O)O[C@@]12CO[C@H]1C[C@H](O)[C@@]1(C)C(=O)[C@H](O)C3=C(C)[C@@H](OC(=O)C(O)[C@@H](NC(=O)OC(C)(C)C)c4ccccc4)C[C@@](O)([C@@H](OC(=O)c4ccccc4)[C@@H]21)C3(C)C (stereo partly drawn)	5.89%	18.8%	30.4%	4.16%	22.4%	8.89%	inactive	inactive	inactive	inactive	0.0166 µM (active)	inactive					
O=S(=O)(O)CCSSCCS(=O)(=O)O	79.5%	89%	69.9%	76%	33.7%	35.3%			inactive	inactive	inactive	inactive	29600 nM (active)				
CN1CCc2c(c3ccccc3n2Cc2ccc(C(=O)NO)cc2)C1	5.11%	12.1%	15.2%	5.01%	4.7%	4.77%		13200 nM (active)	13200 nM (active)	18700 nM (active)			inactive				
CC[C@@]1([C@@H]2O[C@@H]([C@H]3O[C@@](O)(CO)[C@H](C)C[C@H]3C)C[C@H]2C)CC[C@H]([C@]2(C)CC[C@]3(C[C@H](O)[C@@H](C)[C@@H]([C@@H](C)[C@@H](OC)[C@H](C)C(=O)O)O3)O2)O1	5.35% [at 9.64 µM]	5.25% [at 9.64 µM]		3.89% [at 9.64 µM]	27.8% [at 23.2 µM]	65.7% [at 23.2 µM]	inactive	257 nM (active)	162 nM (active)	162 nM (active)	0.911 µM (active)	257 nM (active)					
CC[C@H]1OC(=O)[C@H](C)[C@@H](O[C@H]2C[C@@](C)(OC)[C@@H](O)[C@H](C)O2)[C@H](C)[C@@H](O[C@@H]2O[C@@H](C)C[C@H](N(C)C)[C@@H]2O)[C@](C)(O)C[C@@H](C)C(=O)[C@H](C)[C@@H](O)[C@]1(C)O	60.1%			82.4%	73.8%	97%	inactive		inactive	inactive	inactive	inactive					
Cn1cc(C[C@@H](N)C(=O)O)c2ccccc21	103% [at 9.64 µM]	82.7% [at 9.64 µM]	107% [at 9.64 µM]	98.8% [at 9.64 µM]	152% [at 23.2 µM]	126% [at 23.2 µM]	inactive	inactive	inactive	inactive	inactive	inactive					
Cc1cnc(NC(=O)Nc2cc(Br)c(C)cc2OC[C@@H]2CNCCO2)cn1	5.93%		8.58%	2.97%	20.9%	7.84%		2350 nM (active)	833 nM (active)	590 nM (active)		590 nM (active)	inactive				
CC(C)(O)Cn1c(NC(=O)c2ccc(-c3cn[nH]c3)s2)nc2cc(CN3CCOCC3)ccc21	6.03%	7.56%	9.94%	6.36%	7.04%	3.65%			2960 nM (active)	3320 nM (active)	3.72 µM (active)	1660 nM (active)	inactive				
COc1ccc(S(=O)(=O)Nc2cccnc2Nc2ccc(O)cc2)cc1	64.8%	94%	85.5%	51.4%	4.34%	8.72%	inactive	83.3 nM (active)	93.5 nM (active)	inactive	418 nM (active) and 920 nM (active)	148 nM (active)					
COc1cc([C@@H]2c3cc4c(cc3[C@@H](O[C@@H]3O[C@@H]5CO[C@@H](c6cccs6)O[C@@H]5[C@H](O)[C@@H]3O)[C@H]3COC(=O)[C@H]23)OCO4)cc(OC)c1O	5.39%	8.04%	9.32%	5.8%	27.7%	5.23%	inactive	264 nM (active)	29.6 nM (active)	inactive							
COC(=O)C=CC(=O)OC	76.2%	97.5%	71.3%	96.5%	35.4%	101%	inactive	8330 nM (active)	26400 nM (active)	14800 nM (active)	inactive	18700 nM (active)					
N#CC(=C(N)Sc1ccc(N)cc1)c1ccccc1C(F)(F)F	24.4%	69.5%	33.9%	7.78%	7.44%	57.2%	inactive	5900 nM (active)	3320 nM (active)	5260 nM (active)	inactive	10500 nM (active)					
C=CC[C@@H]1C=C(C)C[C@H](C)C[C@H](OC)[C@H]2O[C@@](O)(C(=O)C(=O)N3CCCC[C@H]3C(=O)O[C@H](C(C)=C[C@@H]3CC[C@H](O)[C@H](OC)C3)[C@@H](C)[C@@H](O)CC1=O)[C@@H](C)C[C@@H]2OC	8.55%	8.99%	10.3%	44.7%	17.2%		inactive	2640 nM (active)	1660 nM (active)	1480 nM (active)				inactive			
O=c1c(O)c(-c2ccc(O)c(O)c2)oc2cc(O)ccc12	5.73%	8.33%	14.7%	8.07%	9.57%		inactive	14800 nM (active)	16600 nM (active)	20900 nM (active)	13.2 µM (active)	18700 nM (active)	inactive				
CC(C)C[C@@H](C=O)NC(=O)[C@H](CC(C)C)NC(=O)[C@H](CC(C)C)NC(=O)OCc1ccccc1 (Cbz-Leu-Leu-Leu-aldehyde)	4.63%	6.51%		6.33%	5.4%		inactive		332 nM (active)	372 nM (active)	5.26 µM (active)	590 nM (active)	inactive				
NC(=O)N1CCC(CC(=O)N2CCC([C@H]3c4ncc(Br)cc4CCc4cc(Cl)cc(Br)c43)CC2)CC1	5.47%	10.6%	13.1%	9.54%	82.6%		inactive	20900 nM (active)	16600 nM (active)	372 nM (active)	7.43 µM (active)		inactive				
COC(=O)[C@H](CCCN=C(N)N)NS(=O)(=O)c1ccc(C)cc1					94.4%			inactive	inactive	inactive	inactive	inactive	inactive				
O=C(C[C@@H]1CC=CCCC(=O)O[C@H](c2ccccc2)CNC1=O)NCc1ccc(Cl)cc1	62.4%	96.1%	65.3%	54.9%	17%	94.4%		inactive	inactive	inactive	inactive	inactive		inactive	94.2%	102%	71.1%
